Structures can show the parent of a compound that is named as a salt.
Tests used:
Settings in all cases: incubation time: 27 h, anaerobic, 37 °C;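 for the amine columns active = adjusted P below 0.05 in both replicates with a change the same way and a mean fold change under 0.8 or over 1.25; inactive = the rest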
[1] = system: Clostridium sporogenes DSM 1664; assay: growth (OD595) fold change vs plate DMSO controls (fold change (ratio)); higher = more growth
Summary of the method: (§1)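 To obtain OD, 595 nm absorbance readings were blank-subtracted, corrected for compound background using 20 µM compound solutions in water, and multiplied by a calibration factor of 5. They came from 96-well mGAM cultures grown anaerobically for 27 h at 37 °C and shaken before reading. Growth is the fold change relative to the median of plate DMSO controls. Two biological replicates were averaged, and fold changes above 1.5 were set to NA.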

Escherichia coli IAI1 [2] = assay: as above
Summary of the method: as §1

[3] = system: Klebsiella aerogenes DSM 30053; assay: as above
Summary of the method: as §1

[4] = system: Ruminococcus gnavus DSM 108212; assay: as above
Summary of the method: as §1

[5] = system: Klebsiella aerogenes DSM 30053; assay: fold change of Histamine concentration vs plate DMSO controls (fold change (ratio)); higher = more amine produced, active = hit call of the paper (significant change in both replicates, either direction)
Summary of the method: (§2)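 Amines were quantified by LC–triple-quadrupole MS in dynamic MRM mode against external calibration curves, with drift correction within each batch. The samples were whole anaerobic mGAM cultures of four gut bacterial strains, grown for 27 h at 37 °C in 80 µL wells and extracted with cold acetonitrile/methanol with 0.1% formic acid, then centrifuged. Values are reported as fold change over DMSO controls on the same plate. The mean of 2 biological replicates is given.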

[6] = system: Clostridium sporogenes DSM 1664; assay: fold change of Tryptamine concentration vs plate DMSO controls (fold change (ratio)); higher = more amine produced, active = hit call of the paper (significant change in both replicates, either direction)
Summary of the method: as §2

[7] = system: Ruminococcus gnavus DSM 108212; assay: as above
Summary of the method: as §2

Escherichia coli IAI1 [8] = assay: fold change of Putrescine concentration vs plate DMSO controls (fold change (ratio)); higher = more amine produced, active = hit call of the paper (significant change in both replicates, either direction)
Summary of the method: as §2

[9] = system: Klebsiella aerogenes DSM 30053; assay: as above
Summary of the method: as §2

Escherichia coli IAI1 [10] = assay: fold change of Cadaverine concentration vs plate DMSO controls (fold change (ratio)); higher = more amine produced, active = hit call of the paper (significant change in both replicates, either direction)
Summary of the method: as §2

[11] = system: Klebsiella aerogenes DSM 30053; assay: as above
Summary of the method: as §2

[12] = system: Ruminococcus gnavus DSM 108212; assay: fold change of 2-Phenylethylamine concentration vs plate DMSO controls (fold change (ratio)); higher = more amine produced, active = hit call of the paper (significant change in both replicates, either direction)
Summary of the method: as §2

Row | SMILES | growth [1] | growth (Escherichia coli IAI1 [2]) | growth [3] | growth [4] | fold change of Histamine concentration [5] | fold change of Tryptamine concentration [6] | fold change of Tryptamine concentration [7] | fold change of Putrescine concentration (Escherichia coli IAI1 [8]) | fold change of Putrescine concentration [9] | fold change of Cadaverine concentration (Escherichia coli IAI1 [10]) | fold change of Cadaverine concentration [11] | fold change of 2-Phenylethylamine concentration [12]
1 | CCCCC(C)(O)C/C=C/[C@H]1[C@H](O)CC(=O)[C@@H]1CCCCCCC(=O)OC (mixture of isomers) [Misoprostol] (20 µM) | 1.14 | 0.994 | 1.03 | 1.19 | 1.04 (inactive) | 0.979 (inactive) | 0.987 (inactive) | 0.988 (inactive) | 1.02 (inactive) | 0.994 (inactive) | 0.995 (inactive) | 0.945 (inactive)
2 | CC(=O)OCC(=O)[C@@]1(O)[C@H](C)C[C@H]2[C@@H]3CCC4=CC(=O)C=C[C@]4(C)[C@@]3(F)[C@@H](O)C[C@@]21C [Dexamethasone acetate] (20 µM) | 1.05 | 1.01 | 0.986 | 0.878 | 1.02 (inactive) | 1.06 (inactive) | 1.01 (inactive) | 0.987 (inactive) | 1.02 (inactive) | 1.02 (inactive) | 0.983 (inactive) | 0.993 (inactive)
3 | CCC(C)(CN(C)C)OC(=O)c1ccccc1 (stereo not drawn) [Amyleine hydrochloride] (20 µM) | 0.952 | 1.01 | 0.983 | 0.997 | 1.02 (inactive) | 0.974 (inactive) | 0.945 (inactive) | 1.04 (inactive) | 1.02 (inactive) | 1.01 (inactive) | 0.983 (inactive) | 0.874 (inactive)
4 | CN(C)CCCN1c2ccccc2Sc2ccccc21 [Promazine hydrochloride] (20 µM) | 1.02 | 0.959 | 0.962 | 1 | 1.05 (inactive) | 1.1 (inactive) | 0.823 (inactive) | 0.916 (inactive) | 0.995 (inactive) | 1.03 (inactive) | 0.983 (inactive) | 0.829 (inactive)
5 | COc1ccc(CC(C)NCC(O)c2ccc(O)c(NC=O)c2)cc1 (stereo not drawn) [Formoterol fumarate] (20 µM) | 1.13 | 1.21 | 1.11 | 1.3 | 0.864 (inactive) | 1.03 (inactive) | 1.1 (inactive) | 1.03 (inactive) | 0.951 (inactive) | 0.91 (inactive) | 1.09 (inactive) | 1.11 (inactive)
6 | CC(C)(Oc1ccc(CCNC(=O)c2ccc(Cl)cc2)cc1)C(=O)O [Bezafibrate] (20 µM) | 1.06 | 1.01 | 0.993 | 0.854 | 0.964 (inactive) | 0.996 (inactive) | 1.01 (inactive) | 0.997 (inactive) | 0.991 (inactive) | 0.983 (inactive) | 0.992 (inactive) | 1.01 (inactive)
7 | N=C(N)Nc1ccc(C(=O)Oc2ccc3cc(C(=N)N)ccc3c2)cc1 [Nafamostat Mesylate] (20 µM) | 1.04 | 0.933 | 0.99 | 0.967 | 0.92 (inactive) | 0.959 (inactive) | 0.91 (inactive) | 1.04 (inactive) | 1.06 (inactive) | 1.04 (inactive) | 1.01 (inactive) | 0.948 (inactive)
8 | C[C@H](O)C(=O)Nc1c(I)c(C(=O)NC(CO)CO)c(I)c(C(=O)NC(CO)CO)c1I [Iopamidol] (20 µM) | 1.2 | 1.02 | 1.05 | 1.25 | 1.04 (inactive) | 1.03 (inactive) | 1.07 (inactive) | 0.979 (inactive) | 0.995 (inactive) | 0.999 (inactive) | 1.01 (inactive) | 1.05 (inactive)
9 | COc1cc(C)nc(-n2nc(C)cc2OC)n1 [Epirizole] (20 µM) | 0.918 | 0.98 | 1 | 0.89 | 1.02 (inactive) | 1.04 (inactive) | 0.971 (inactive) | 0.949 (inactive) | 1.02 (inactive) | 1.01 (inactive) | 1.02 (inactive) | 1.02 (inactive)
10 | CC(C)Cn1cnc2c(N)nc3ccccc3c21 [Imiquimod] (20 µM) | 1.1 | 0.977 | 1.02 | 0.323 | 0.998 (inactive) | 0.888 (inactive) | 0.149 (active) | 0.988 (inactive) | 1.02 (inactive) | 1.04 (inactive) | 1 (inactive) | 0.162 (active)
11 | O=C1CCc2cc(OCCCCc3nnnn3C3CCCCC3)ccc2N1 [Cilostazol] (20 µM) | 1.06 | 0.963 | 0.98 | 0.879 | 1.04 (inactive) | 1.02 (inactive) | 0.994 (inactive) | 1.01 (inactive) | 1.03 (inactive) | 1.03 (inactive) | 0.995 (inactive) | 0.936 (inactive)
12 | COc1c(Cl)ccc(Cl)c1C(=O)O (20 µM) | 1.05 | 1.02 | 1.03 | 1.19 | 0.99 (inactive) | 0.999 (inactive) | 0.997 (inactive) | 1.01 (inactive) | 1.01 (inactive) | 1.03 (inactive) | 1.01 (inactive) | 0.995 (inactive)
13 | CC(C)(C)C(=O)OCOC(=O)[C@@H]1N2C(=O)[C@@H](/N=C/N3CCCCCC3)[C@H]2SC1(C)C [Pivmecillinam hydrochloride] (20 µM) | 0.954 | 1.01 | 0.909 | 1.2 | 0.597 (active) | 1.01 (inactive) | 1.03 (inactive) | 1.02 (inactive) | 0.954 (inactive) | 1.46 (active) | 1.01 (inactive) | 1.03 (inactive)
14 | COc1ccc(C(=O)c2ccccc2)c(O)c1 [Oxybenzone] (20 µM) | 0.901 | 0.808 | 0.963 | 0.984 | 0.962 (inactive) | 0.954 (inactive) | 1.03 (inactive) | 0.823 (inactive) | 1 (inactive) | 1.07 (inactive) | 1 (inactive) | 0.979 (inactive)
15 | CC[N+](C)(C)c1cccc(O)c1 [Edrophonium chloride] (20 µM) | 1.07 | 1.06 | 1.01 | 1.17 | 1.07 (inactive) | 0.998 (inactive) | 1.14 (inactive) | 1.01 (inactive) | 1.03 (inactive) | 0.919 (inactive) | 1 (inactive) | 1.11 (inactive)
16 | CCCCOc1cc(C(=O)OCCN(CC)CC)ccc1N [Benoxinate hydrochloride] (20 µM) | 1.06 | 0.951 | 0.988 | 1.01 | 1.05 (inactive) | 0.997 (inactive) | 1.04 (inactive) | 0.973 (inactive) | 1.01 (inactive) | 0.978 (inactive) | 0.998 (inactive) | 1.04 (inactive)
17 | CCc1oc2ccccc2c1C(=O)c1cc(I)c(O)c(I)c1 [Benziodarone] (20 µM) | 0.283 | 0.975 | 1.01 | 0.707 | 1.03 (inactive) | 0.0565 (active) | 0.468 (active) | 1.03 (inactive) | 1.01 (inactive) | 1.05 (inactive) | 1.01 (inactive) | 0.489 (inactive)
18 | CC(=O)OCC(=O)[C@@]1(O)CC[C@H]2[C@@H]3CCC4=CC(=O)C=C[C@]4(C)[C@@]3(F)[C@@H](O)C[C@@]21C [Isoflupredone acetate] (20 µM) | 0.985 | 1.02 | 0.983 | 1 | 1.09 (inactive) | 1.03 (inactive) | 1.1 (inactive) | 1 (inactive) | 1.03 (inactive) | 0.988 (inactive) | 1.11 (inactive) | 1.22 (inactive)
19 | CN1CCC(=C2c3ccccc3CC(=O)c3sccc32)CC1 [Ketotifen fumarate] (20 µM) | 1 | 0.988 | 1.07 | 1 | 0.935 (inactive) | 1.02 (inactive) | 0.991 (inactive) | 0.966 (inactive) | 0.996 (inactive) | 1.01 (inactive) | 1.01 (inactive) | 0.968 (inactive)
20 | CC1(C)S[C@@H]2[C@H](NC(=O)C(c3ccccc3)S(=O)(=O)O)C(=O)N2[C@H]1C(=O)O (stereo partly drawn) [Sulbenicillin sodium salt] (20 µM) | 0 | 0.378 | 0.634 | 0 | 1.18 (inactive) | 0.0125 (active) | 0.086 (active) | 1.84 (inactive) | 0.969 (inactive) | 1.87 (active) | 1.08 (inactive) | 0.0641 (active)
21 | CC(C)(C)NCC(O)CSc1nc(-c2ccc(C(N)=O)s2)cs1 (stereo not drawn) [Arotinolol hydrochloride] (20 µM) | 1.07 | 1.02 | 1.02 | 1.01 | 1.01 (inactive) | 1.01 (inactive) | 1.05 (inactive) | 0.978 (inactive) | 1 (inactive) | 0.928 (inactive) | 0.989 (inactive) | 1.1 (inactive)
22 | C/C(=C(\CCOC(=O)c1ccccc1)SS/C(CCOC(=O)c1ccccc1)=C(/C)N(C=O)Cc1cnc(C)nc1N)N(C=O)Cc1cnc(C)nc1N [Bisbentiamine] (20 µM) | 0.925 | 0.985 | 0.994 | 1.01 | 1 (inactive) | 0.975 (inactive) | 0.917 (inactive) | 0.998 (inactive) | 0.999 (inactive) | 1.03 (inactive) | 0.983 (inactive) | 0.855 (inactive)
23 | CO[C@@]1(NC(=O)Cc2cccs2)C(=O)N2C(C(=O)O)=C(COC(N)=O)CS[C@@H]21 [Cefoxitin sodium salt] (20 µM) | 0 | 0.00646 | 1.45 | 0 | 1.21 (inactive) | 0.0449 (active) | 0.0768 (active) | 0.153 (active) | 1.09 (inactive) | 0.623 (active) | 1.11 (inactive) | 0.0566 (active)
24 | NCCc1ccc(O)c(O)c1 [Dopamine hydrochloride] (20 µM) | 0.979 | 1.06 | 1.03 | 0.996 | 1.06 (inactive) | 0.994 (inactive) | 1.03 (inactive) | 0.967 (inactive) | 0.996 (inactive) | 0.959 (inactive) | 0.987 (inactive) | 1.05 (inactive)

From the supplement of paper PMC12494721
